# Test results published in PubChem BioAssay AID770 (SRMLSC, 2007).
# The whole screen tested about 3,300 compounds, of which fewer than 10 were called active.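 Rule for the calls: active = growth inhibition above 90% in viable cell count at a single dose; inactive = growth inhibition below 90%.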 These entries were drawn from the full list.
# Experiment: HT29 colon tumor cell growth inhibition, primary screen, imaging, high content imaging, 24 h, CellTiter-Glo (AID 770);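 for condensed nuclei: share of cells whose nuclear area falls below control median minus 1.5 SD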
# Conditions: HT29 cell number by imaging, at 10 µM, stronger effect = higher value; for condensed nuclei: measured here: percent cells with condensed nuclei
# [1] = measured here: ATP CellTiter-Glo viability
Structure (SMILES),growth inhibition,growth inhibition [1] [%],condensed nuclei [%]
CC(NC(=O)CSc1nnc(COc2ccccc2)o1)c1ccccc1 (configuration not stated),2.08% (inactive),-10.8,4.42
COc1cccc2c1C(=O)c1c(O)c3c(c(O)c1C2=O)C[C@@](O)(C(C)=O)C[C@@H]3O[C@H]1C[C@H](N)[C@H](O)[C@H](C)O1,96.9% (active),33.6,8.82
Cc1cc(C)n(Cc2cc(C)c(Cn3nc(C)cc3C)cc2C)n1,-26.1% (inactive),-2.81,2.58
CN1CCN(CCCN2c3ccccc3Sc3ccc(C(F)(F)F)cc32)CC1,95.6% (active),87.9,15.7
O=C(c1ccco1)N1CCN(CCOCCOc2cccc3ccccc23)CC1,-0.64% (inactive),-9.08,4.04
c1ccc(OCc2nn3c(C4CCCCC4)nnc3s2)cc1,0.33% (inactive),-3.2,2.15
CCOC(=O)c1[nH]c2cc3c(cc2c1NC(=O)CN1CCC(C)CC1)OCO3,37.9% (inactive),20,3.55
OCCN1CCN(CCCN2c3ccccc3Sc3ccc(C(F)(F)F)cc32)CC1,89% (inactive),59.7,12.9
COC(=O)CSc1nc(C)c(C(C)=O)cc1C#N,14.2% (inactive),-9.13,4.87
CC1(C)Cc2c(C#N)c(OCC(=O)c3ccc(Cl)cc3)nc(-c3ccoc3)c2CO1,18.7% (inactive),21.9,4.85
COc1cc(C2C(C(=O)c3ccc(C)o3)=C(O)C(=O)N2c2cc(C)on2)cc(OC)c1OC (configuration not stated),-22% (inactive),-13.1,3.21
Cc1cccn2c(=O)c(/C=C(\C#N)S(=O)(=O)c3ccccc3)c(N3CCN(C)CC3)nc12,5.64% (inactive),13.3,3.93
Nc1c2c(nc3ccccc13)N(c1ccccc1)CC2,-26.1% (inactive),-9.66,3.19
CCN(CC)CCCn1c(C)cc2c(c1=O)C(c1ccccc1)C(C#N)=C(N)O2 (configuration not stated),3.77% (inactive),-0.04,3.21
CCOc1ccc(-n2c(SCc3ccc(C#N)cc3)nnc2-c2cccnc2)cc1,17.1% (inactive),-9.28,4.78
CCCOc1ccc(Cc2nn[nH]n2)cc1,36.3% (inactive),4.03,4.59
CCCCCCSC1=C(C#N)C(c2ccccc2)CC(=O)N1 (configuration not stated),-14.4% (inactive),-7.19,3.36
O=C1CC(c2ccccc2)NC(=O)N1 (configuration not stated),-5.61% (inactive),1.46,3.08
O=C(C1=C(O)C(=O)N(CCCN2CCOCC2)C1c1ccccn1)c1cc2ccccc2o1 (configuration not stated),-11.4% (inactive),-7.9,2.31
